Six molecules from PubChem BioAssay (NCI) can be followed below.

Test [1] is described as follows: NCI Yeast Anticancer Drug Screen. Data for the rad50 strain (AID 155).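 Note: 0% = growth of vehicle-only cultures of the same strain.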 The following applies: S. cerevisiae rad50 strain growth inhibition, active compounds read high. An outline of the steps:
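Compounds were tested on a yeast strain with an engineered DNA damage repair alteration; the reported value is growth inhibition normalised to vehicle treatment.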

Test [2] can be described thus: NCI Yeast Anticancer Drug Screen. Data for the mec2-1 strain (AID 157). The conditions noted are these: S. cerevisiae mec2-1 strain, active compounds read high. Summed up: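 Using mec2-1 yeast: add compound, measure growth, express inhibition versus vehicle-treated cultures.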
Test [3] can be described thus: NCI Yeast Anticancer Drug Screen. Data for the sgs1 mgt1 strain (AID 161).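 Note: 0% = growth of cultures given vehicle only.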 The following applies: S. cerevisiae sgs1 mgt1 strain, active compounds read high. An outline of the steps:
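Yeast cells carrying a defined DNA-repair defect were exposed to test compounds. Growth inhibition was measured relative to vehicle-treated controls.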

Test [4] is described as follows: NCI Yeast Anticancer Drug Screen. Data for the cln2 rad14 strain (AID 165).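 Note: 0% = growth equal to vehicle treated cultures.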 The following applies: S. cerevisiae cln2 rad14 strain, active compounds read high. Summed up: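 Yeast strain cln2 rad14, bearing defects in cell cycle control and DNA repair, serves as the test system; values reflect growth inhibition compared with vehicle.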
Test [5] in a line: NCI Yeast Anticancer Drug Screen. Data for the bub3 strain (AID 167). The conditions noted are these: S. cerevisiae bub3 mutant strain, active compounds read high. An outline of the steps:
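Growth of a checkpoint-deficient yeast mutant is measured after compound exposure. Values represent inhibition relative to vehicle.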

A short description of test [6]: NCI Yeast Anticancer Drug Screen. Data for the mlh1 rad18 strain (AID 175). The conditions noted are these: S. cerevisiae mlh1 rad18 strain growth inhibition, active compounds read high. An outline of the steps:
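Steps: expose repair-defective yeast to compound; measure growth; express inhibition against vehicle-treated controls.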

Setting [7] is: at 5.0 µM (retest, dose inferred, filed as 0.5).
[8] abbreviates: at 50.0 µM (retest, dose inferred, filed as 5.0).

The structures appear in SMILES notation. This is part of a sample that, as a whole, favours compounds with a hit. Of some 79,000 tested, about 15% had one in any assay. A number with no mark means an inactive call. The source made the active and inactive calls. Cut-off read from the data, not from the text of the source: active = growth inhibition above about 70%; inactive = the rest.

As for `CC(CO)CCC(=O)C(C)C1C(=O)CC2CC3CC(O)CCC3(C)CC21C` (stereo not drawn), the growth inhibition in test [1] (setting [7]) is 3%; in test [1] (setting [8]), 41%; in test [1] (at 50.0 µM), 83.2% (active); in test [2] (setting [7]), -2%; in test [2] (setting [8]), 66%; in test [2] (at 50.0 µM), 81% (active). Also, the growth inhibition in test [3] (setting [7]) is 2%; in test [3] (setting [8]), 48%; in test [3] (at 50.0 µM), 84% (active); in test [4] (setting [7]) it was 4%; in test [4] (setting [8]), 88% (active); in test [4] (at 50.0 µM), 95.1% (active). For the same molecule, the growth inhibition in test [5] (setting [7]) was 2%; in test [5] (setting [8]) it was 85% (active); in test [5] (at 50.0 µM) it was 63.6%; in test [6] (setting [7]) it was 16%; in test [6] (setting [8]), 89% (active); in test [6] (at 50.0 µM), 90.3% (active).
As to `O=C1OCC2=C1C(c1ccc(Cl)cc1)c1cc3c(cc1O2)OCO3` (stereo not drawn), the growth inhibition in test [1] (setting [7]) is 8%; in test [1] (setting [8]), 10%; in test [1] (at 50.0 µM), -23.4%; in test [2] (setting [7]) it was 9%; in test [2] (setting [8]), 8%; in test [2] (at 50.0 µM) it was -20.4%. The growth inhibition in test [3] (setting [7]) is 4%; in test [3] (setting [8]), 16%; in test [3] (at 50.0 µM) it was -5.5%; in test [4] (setting [7]), 2%; in test [4] (setting [8]) it was 18%; in test [4] (at 50.0 µM) it was 19.4%. The growth inhibition in test [5] (setting [7]) was 17%; in test [5] (setting [8]), 21%; in test [5] (at 50.0 µM), 6.15%; in test [6] (setting [7]), 17%; in test [6] (setting [8]), 7%; in test [6] (at 50.0 µM), -15.8%.
For the molecule `O=C(O)c1cc2oc(-c3ccccc3)cc2[nH]1`, the growth inhibition in test [1] (setting [7]) is -11%; in test [1] (setting [8]), 71% (active); in test [1] (at 50.0 µM), 72.5% (active); in test [2] (setting [7]), -8%; in test [2] (setting [8]), 71% (active); in test [2] (at 50.0 µM), 88.7% (active). Further, the growth inhibition in test [3] (setting [7]) was 7%; in test [3] (setting [8]) it was 74% (active); in test [3] (at 50.0 µM), 47.9%; in test [4] (setting [7]) it was -32%; in test [4] (setting [8]) it was 34%; in test [4] (at 50.0 µM), 69.8%. Besides, the growth inhibition is -14% in test [5] (setting [7]); 51% in test [5] (setting [8]); 83.8% (active) in test [5] (at 50.0 µM); -9% in test [6] (setting [7]); 80% (active) in test [6] (setting [8]); 87.3% (active) in test [6] (at 50.0 µM).
`CC(C)=CCc1c2c(c3occ(-c4ccc(O)c(O)c4)c(=O)c3c1O)C=CC(C)(C)O2`: the growth inhibition was 16% in test [1] (setting [7]); 90% (active) in test [1] (setting [8]); 90.8% (active) in test [1] (at 50.0 µM); 29% in test [2] (setting [7]); 95% (active) in test [2] (setting [8]); 94.1% (active) in test [2] (at 50.0 µM). Further, the growth inhibition in test [3] (setting [7]) is 9%; in test [3] (setting [8]), 93% (active); in test [3] (at 50.0 µM) it was 94.8% (active); in test [4] (setting [7]) it was -25%; in test [4] (setting [8]), 76% (active); in test [4] (at 50.0 µM) it was 91.5% (active). Moreover, the growth inhibition in test [5] (setting [7]) was -7%; in test [5] (setting [8]), 94% (active); in test [5] (at 50.0 µM), 89% (active); in test [6] (setting [7]), -2%; in test [6] (setting [8]), 90% (active); in test [6] (at 50.0 µM), 90.8% (active).
Turning to `Oc1c(Cl)c(Cl)c(O)c2c1CCCC2`, the growth inhibition in test [1] (setting [7]) is 46%; in test [1] (setting [8]), 98% (active); in test [1] (at 50.0 µM), 99.3% (active); in test [2] (setting [7]), 67%; in test [2] (setting [8]), 99% (active); in test [2] (at 50.0 µM), 99.5% (active). The growth inhibition in test [3] (setting [7]) was 69%; in test [3] (setting [8]) it was 99% (active); in test [3] (at 50.0 µM), 99.2% (active); in test [4] (setting [7]), 14%; in test [4] (setting [8]), 99% (active); in test [4] (at 50.0 µM), 98.9% (active). In addition, the growth inhibition in test [5] (setting [7]) was 65%; in test [5] (setting [8]), 98% (active); in test [5] (at 50.0 µM) it was 99.5% (active); in test [6] (setting [7]), 78% (active); in test [6] (setting [8]), 99% (active); in test [6] (at 50.0 µM) it was 99.4% (active).
As to `OC(Cn1cncn1)(Cn1cncn1)c1ccc(Cl)cc1Cl`, the growth inhibition was 66% in test [1] (setting [7]); 65% in test [1] (setting [8]); 62.6% in test [1] (at 50.0 µM); 62% in test [2] (setting [7]); 59% in test [2] (setting [8]); 54.5% in test [2] (at 50.0 µM). The growth inhibition in test [3] (setting [7]) is 38%; in test [3] (setting [8]), 65%; in test [3] (at 50.0 µM), 63.2%; in test [4] (setting [7]) it was 71% (active); in test [4] (setting [8]) it was 77% (active); in test [4] (at 50.0 µM), 60.8%. The growth inhibition in test [5] (setting [7]) is 65%; in test [5] (setting [8]) it was 74% (active); in test [5] (at 50.0 µM) it was 56.7%; in test [6] (setting [7]), 75% (active); in test [6] (setting [8]), 81% (active); in test [6] (at 50.0 µM) it was 48.2%.
